Pol eta inh – inhibitors of human DNA polymerase eta. Q9Y253. recombinant Pol eta, fluorescent DNA replication assay. Potency, µM (highest dose often 114 µM), for the others: at the top dose activity change, negative = inhibition, most hits filed as inhibitors. 390,000 tested, 1.2% active; also: % is scaled to controls: 0 for no effect and ±100 for the full control effect
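Pol eta (10 nM) was preincubated with compounds for 15 min at room temperature, after which fluorescent replication substrate (50 nM final) was added to start the reaction. Fluorescence was read kinetically at 0 and 10 min.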
FEN1 inhibitor – inhibitors of human flap endonuclease 1 | P39748 | AID 588795 | Potency, µM (top dose mostly 114 µM), without a hit: top-dose activity change, negative = inhibition, actives largely listed as inhibitors | 390,000 tested, 0.35% active | Recombinant FEN1 flap cleavage, fluorescence, 15 min; also: % is scaled to controls: 0 for no effect and ±100 for the full control effect; nearly all actives have a fitted effect of over 65% in size
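With each library titrated from low to high concentration, compounds met 10 nM FEN1 for 15 min at room temperature before 50 nM substrate was added; readings at 0 and 15 min fed four-parameter Hill curve fits.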
Pol iota inh – blocks human DNA polymerase iota activity; Q9UNA4; Pol iota fluorescent replication assay, 10 min; Potency, µM (series often up to 115 µM), for the others: top-dose activity, negative = inhibition, actives largely listed as inhibitors; 390,000 tested, 1% active; AID 588590
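Fluorescent replication assay read twice, at 0 min and 10 min after adding 50 nM (final) substrate. Enzyme (10 nM) and compounds were first incubated 15 min at room temperature; enzyme-free buffer wells were negative controls.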
Pol beta inh – DNA polymerase beta (human) inhibition | P06746 | Pol beta primer extension/strand displacement, fluorescence kinetic | Potency, µM (top dose mostly 114 µM), for the others: top-dose activity change, negative = inhibition, most hits filed as inhibitors | 340,000 tested, 1.3% active | AID 485314; also: % is scaled to controls: 0 for no effect and ±100 for the full control effect
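Preincubation: enzyme (10 nM) with compound, 15 min, RT. Reaction: substrate added to 50 nM final. Reads: 0 and 10 min. Analysis: normalized, Hill fit.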
POLK inh – inhibitors of human DNA polymerase kappa. Q9UBT6. purified Pol kappa, fluorescent DNA synthesis assay, 10 min. Potency, µM (highest dose often 107 µM), inactives show at the highest dose activity, negative = inhibition, most hits filed as inhibitors. 400,000 tested, 0.53% active. AID 588579; also: % is scaled to controls: 0 for no effect and ±100 for the full control effect
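Fluorescent qHTS in 1536-well format: enzyme (10 nM) and compound sat 15 min at room temperature before 50 nM substrate (final) was added. Signal taken at 0 and 10 min; no-enzyme buffer wells were negative controls.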
TDP1 inh – inhibitors of human tyrosyl-DNA phosphodiesterase TDP1. Q9NUW8. recombinant TDP1, AlphaScreen DNA substrate cleavage. Potency, µM (highest dose often 130 µM), for the others: top-dose activity change, negative = inhibition, hits mostly inhibitors. 350,000 tested, 0.28% active. AID 485290; also: % is scaled to controls: 0 for no effect and ±100 for the full control effect; nearly all actives have a fitted effect of over 40% in size
Target sequence (Q9NUW8 whole entry, looked up): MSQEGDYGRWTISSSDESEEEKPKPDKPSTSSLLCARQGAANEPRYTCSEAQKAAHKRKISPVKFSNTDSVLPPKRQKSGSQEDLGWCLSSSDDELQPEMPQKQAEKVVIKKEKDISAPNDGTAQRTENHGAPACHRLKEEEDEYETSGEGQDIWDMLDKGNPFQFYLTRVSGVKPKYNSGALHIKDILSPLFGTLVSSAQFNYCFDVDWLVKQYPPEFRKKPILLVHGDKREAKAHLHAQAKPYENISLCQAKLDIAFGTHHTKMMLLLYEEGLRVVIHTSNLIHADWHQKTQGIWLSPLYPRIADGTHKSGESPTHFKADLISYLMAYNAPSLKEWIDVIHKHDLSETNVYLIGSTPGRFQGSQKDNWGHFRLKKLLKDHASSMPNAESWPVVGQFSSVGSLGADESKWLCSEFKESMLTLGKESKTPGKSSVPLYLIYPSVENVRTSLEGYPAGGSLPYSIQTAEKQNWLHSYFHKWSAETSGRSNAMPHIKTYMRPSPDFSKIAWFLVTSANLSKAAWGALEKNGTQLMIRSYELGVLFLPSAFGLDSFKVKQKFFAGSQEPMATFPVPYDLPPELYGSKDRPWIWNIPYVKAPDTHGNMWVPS
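Tdp1 1 nM final; 15 min RT w/ cpd; substrate 15 nM, 5 min; beads 10 ug/ml, 10 min; AlphaScreen read. Neg ctrl: no enzyme.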
* hit, by the source's call; ? = inconclusive; . = no result given; [ ] = another dose, or the depositor's remark. This is a sample that favours compounds with a hit; in the whole collection about 2.4% have one here. Calls follow the shape of the dose curve; as a rule, active = well fitted curve in the direction sought with a large enough effect; inconclusive = small, poorly fitted or top-dose-only effect, or another doubt; inactive = no such curve, though single readings can be large; an effect the other way counts as inactive or inconclusive. Potency is read from the fitted curve at half-maximal effect.

SMILES	Pol eta inh	FEN1 inhibitor	Pol iota inh	Pol beta inh	POLK inh	TDP1 inh
CC1S/C(=C(\C#N)C(=O)NCc2ccco2)N(Cc2ccco2)C1=O (configuration not stated)	?	-2%	22µM*	25%	89µM*	2%
Cc1ccc(/C=c2\sc3nc(-c4ccco4)nn3c2=O)o1	3.5µM*	?	?	28µM*	28µM*	-4%
COC(=O)c1c(NC(=O)/C=C/C(=O)O)sc(C)c1-c1ccc(C)c(C)c1	-19%	5%	-3%	-14%	0%	3%
C=CCn1c(=O)c(CCC(=O)Nc2ccc(N3CCOCC3)cc2)nc2cc(C(F)(F)F)ccc21	79µM*	-3%	?	6%	?	0%
CC1Cc2ccccc2N1C(=O)CSc1nnc(-c2ccccc2Cl)o1 (configuration not stated)	.	-15%	15%	-1%	0%	-7%
Cc1ccc(-c2c(CN3CCN(c4cccc(C(F)(F)F)c4)CC3)csc2C)cc1	-25%	-12%	6%	4%	-8%	3%
Cc1ccccc1Nc1nn2c(=O)c3ccc(C(=O)NCc4cccs4)cc3nc2s1	?	9%	79µM*	20µM*	-1%[60.1 µM]	.
O=C(O)C1CSC(c2ccco2)N1 (configuration not stated)	10µM*	?	?	8.9µM*	18µM*	.
O=C(O)c1ccccc1-n1cccc1C(=O)O	40µM*	3%	?	25µM*	-25%	?
Cc1[nH]n(-c2ccccc2)c(=O)c1N=Nc1c(O)cc(S(=O)(=O)N(C)C)c2ccccc12	89µM*	-21%	30%	.	-9%	.
O=C(COc1ccccc1Cl)Nc1ccc(OCc2cc(=O)n3ccsc3n2)cc1	-9%	-7%	31%	31%	-8%	1%
COc1ccc(C2=Nn3c(nnc3-c3ccccc3OC)SC2)cc1	.	.	.	.	.	0%
CCCCCCCCCC[n+]1ccc(/C=C/c2c[nH]c3ccccc23)c2ccccc21	.	45µM*	?	.	?	.
CC1=NN(c2ccc(Cl)c(C(=O)O)c2)C(=O)C1	22µM*	?	1.1µM*	?	-42%	.
COc1ccc(NC(=O)CC2C(=O)N(c3cccc(OC)c3)C(=O)N2Cc2ccc3c(c2)OCO3)cc1 (configuration not stated)	-21%	-10%	27%	6%	-23%	-1%
O=c1nc(SCc2c(F)cccc2Cl)nc(-c2ccc(Cl)cc2)[nH]1	89µM*	-22%	25%	3%	-1%	.
CCS(=O)(=O)c1ccc2oc(SCC(=O)NCc3ccccc3)nc2c1	-14%	-1%	3%	8%	-4%	5%
CCOc1ccc(CNS(=O)(=O)c2ccc3[nH]c4c(c3c2)CCCC4)cc1OC	-18%	-20%	56%	-3%	-19%	11%
C#Cc1ccc([C@@H]2C=C(C(=O)O)O[C@H](OCc3ccc(CO)cc3)C2)cc1	40µM*	12%	?	22µM*	?	.
COc1cccc(-n2nnnc2SCC(=O)Nc2ccc3c(c2)OCCO3)c1	?	-19%	?	?	-5%	-2%
COc1ccc(N2C(=O)CC(S/C(N)=N/N=C/c3ccnc4ccccc34)C2=O)cc1 (configuration not stated)	.	.	.	33%	.	0%
COc1ccccc1C=NN=Cc1ccccc1O	?	4%	2%	.	-12%	.
Cc1nc(NC2=NCN(CCCN3CCOCC3)CN2)nc2c(C)cccc12	-2%	40µM*	?	-27%	-12%	0%
Cc1cc(C(=O)CSc2nnc(-c3ccccc3)n2C)c(C)n1C	-3%	-9%	-6%	-26%	-20%	-5%
Cc1nc2ccccc2oc1=O	.	.	.	.	.	6%
SMILES	Pol eta inh	FEN1 inhibitor	Pol iota inh	Pol beta inh	POLK inh	TDP1 inh
CCC[N+](C)(C)c1ccc(/C=C/c2ccncc2)cc1	.	?	?	.	-27%	.
CC(Oc1ccccc1)C(=O)OCC(=O)Nc1sccc1C(N)=O (configuration not stated)	?	-17%	-29%	.	-18%	-1%
Cc1c(C(=O)N2CCC(C)CC2)c(S(=O)(=O)N(Cc2ccccc2)C(C)(C)C)c(C)n1C	1%	13%	19%	3%	-7%[60.1 µM]	1%
COc1ccccc1-c1nc(NCc2cnc(C)cn2)c2ccccc2n1	.	.	.	.	-16%[60.1 µM]	.
Cc1ccc(C(=O)N/N=C\c2ccc(-c3ccc(Cl)c(Cl)c3)o2)cn1	-30%	-21%	-19%	20µM*	-20%	-6%
O=C(CSc1nc2ccccc2c(=O)n1Cc1ccc(C(=O)NC2CC2)cc1)NCc1ccco1	?	4%	?	79µM*	-34%	-2%
O=[N+]([O-])c1ccccc1/C=C1\C=Cc2ccccc21	.	9%	73%	.	-2%	.
COc1ccc(OC)c(NC(=O)c2c(NCc3ccc(C)o3)sc3c2CCCCC3)c1	-21%	?	28µM*	-5%	0%[60.1 µM]	9%
CC1(C)S[C@@H]2[C@H](NC(=O)[C@@H](N)c3ccccc3)C(=O)N2[C@H]1C(=O)O[C@H]1OC(=O)c2ccccc21	.	.	.	.	-7%[12 µM]	13%[21 µM]
O=c1cc(-c2ccc(Cl)cc2)[nH][nH]1	-4%	0%	1.6µM*	-15%	-3%	13%
Cc1cc(=O)oc2cc(OCC(=O)N/N=C/c3ccccc3[N+](=O)[O-])ccc12	?	?	28µM*	32µM*	?	56µM*
CC1(C)SC2[C@@H](N=CN3CCCCCC3)C(=O)N2[C@H]1C(=O)O (some centres not stated)	.	.	.	.	-7%[60.1 µM]	-4%
CCCNC(=O)OC[C@@H]1O[C@H](CCO/N=C\[C@@H](C)[C@H](OCc2ccccc2)C(C)C)C=C[C@@H]1Oc1ccc(OC)cc1	.	.	.	.	.	8%[21 µM]
Cc1ccc(S(=O)(=O)N2CCN(c3nc(-n4ccnn4)nc4ccccc34)CC2)cc1	.	-3%	10%	.	7%	.
CC(=O)OCC1OC(c2ccc3c(c2)OCO3)C=CC1OC(C)=O (configuration not stated)	.	.	.	.	.	7%[21 µM]
O=[N+]([O-])c1cc(N(CCO)CCO)ccc1NCCO	.	.	.	.	.	21%
O=C(O)C1C2C=CC(O2)C1C(=O)NCCC1=CCCCC1 (configuration not stated)	50µM*	5%	?	?	-21%	-5%
Cc1ccc(C)c(N2N=C(C(=O)NCCN3C(=O)S/C(=C\c4cccnc4)C3=O)CCC2=O)c1	?	-4%	50µM*	.	-24%	6%
CC(C)(C)OC(=O)NS(=O)(=O)NOCc1ccccc1	.	3%	7%	.	14%	.
O=c1cc(CSc2nnc(COc3ccccc3Cl)o2)nc2sccn12	11%	-1%	-8%	35µM*	-1%	-8%
CCCN(CCC)C(=O)CSc1nnc2cc(C)c3cc(C)cc(C)c3n12	-23%	0%	25%	6%	-1%	-1%

Source: PubChem
